Assay results taken from PubChem BioAssay AID1159580 (chemical genetic matrix, 2015).
About 2,000 (36%) of roughly 5,500 compounds were called active. Another 18% or so got no clear call; they are omitted. Cut-off read from the data, not from the text of the source: active = normalized growth mostly below about 0.91 (no sharp cut-off); inconclusive = no clear call, values can overlap the other calls; inactive = mostly above about 0.92. Some of the results follow.

Experiment: chemical genetic growth profiling, strain panel (AID 1159580);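 note: tested at 20 µM; growth read once vehicle control cultures reached saturation at 30 °C; 1 = growth at the plate median or of vehicle wells; lower values mean less growth of the strain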
Details: S. cerevisiae deletion strains, growth OD

Measured: normalized growth

CSc1nc(N)c2ncn([C@@H]3O[C@H](COP(=O)(O)OP(=O)(O)O)[C@H](O)C3O)c2n1 (stereo partly drawn)
inactive: locus YAL013W, strain DEP1, hits give low values 1.01 | locus YAL040C, strain CLN3, hits give low values 1.01 | locus YCL061C, strain MRC1 (second series), hits give low values 1.01 | locus YDR363W, strain ESC2, hits give low values 1.04 | locus YER002W, strain NOP16, hits give low values 1 | locus YJR075W, strain HOC1, hits give low values 1.03 | locus YNL153C, strain GIM3, hits give low values 1.03 | locus YNL175C, strain NOP13, hits give low values 1.02 | locus YNL197C, strain WHI3, hits give low values 0.99 | locus YNL224C, strain SQS1, hits give low values 0.998 | locus YOR083W, strain WHI5 (second series), hits give low values 1.02 | locus YPL055C, strain LGE1, hits give low values 1.02 | locus YPL241C, strain CIN2, hits give low values 1
